Results filed as inconclusive are left out. The call rests on the fitted dose curve; in most records, active means well fitted curve in the direction sought with a large enough effect; inconclusive means small, poorly fitted or top-dose-only effect, or effect the other way, or another doubt; inactive means no such curve, though single readings can be large or run the other way.
Biological target: Alpha-galactosidase A (Homo sapiens) (UniProt P06280)
Experiment: Confirmation of Inhibitors of Human alpha-Galactosidase Using Spleen Homogenate; further: 0% is about no effect
Details: alpha-galactosidase enzyme activity; series mostly up to 56.2 µM; activity change: at the top concentration
Outline: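 AC50 values come from Hill-equation fits of normalised 4-methylumbelliferone fluorescence (365/440 nm, read after NaOH/glycine stop). Enzyme source: spleen homogenate; substrate 1 mM final; pH 5.0 citrate buffer; 40 min at 37C; compound titration 0.5 nM–58 uM.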

Alpha-galactosidase A (Homo sapiens), sequence (P06280 32-429 limits assumed): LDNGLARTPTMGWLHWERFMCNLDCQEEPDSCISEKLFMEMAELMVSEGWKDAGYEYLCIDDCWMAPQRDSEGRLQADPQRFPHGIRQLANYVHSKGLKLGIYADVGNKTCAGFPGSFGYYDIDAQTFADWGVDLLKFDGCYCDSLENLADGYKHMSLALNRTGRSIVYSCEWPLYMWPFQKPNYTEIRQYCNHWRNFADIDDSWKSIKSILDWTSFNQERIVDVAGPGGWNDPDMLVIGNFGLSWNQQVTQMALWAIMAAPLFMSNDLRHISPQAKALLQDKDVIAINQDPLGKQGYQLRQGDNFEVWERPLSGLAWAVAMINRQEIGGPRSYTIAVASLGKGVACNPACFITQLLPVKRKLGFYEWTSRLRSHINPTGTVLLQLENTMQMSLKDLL

Activity change, inactive:
Cc1sc(-c2cc3c(ccc4ccccc43)oc2=O)nc1-c1ccccc1 6.32%, Cc1nc(SCC(=O)N2CCN(c3ccccc3)CC2)c2oc3ccccc3c2n1 11.7%, CC1CCc2nc(-c3cc4c(ccc5ccccc54)oc3=O)sc2C1 (stereo unspecified) 4.94%, CC(C)(C)OC(=O)NCCCC[C@H](NC(=O)c1nc[nH]c1C(=O)NCc1ccccc1)C(=O)OC(C)(C)C -8.24%, COc1cc(NC(=O)CN2CCN(c3ccccc3F)CC2)c(C)cc1[N+](=O)[O-] 1.56% [at 23.6 µM], O=c1oc2ccc(Cl)cc2cc1-c1nc2c(s1)CCc1ccccc1-2 5.46%, COc1cccc(S(=O)(=O)N2CCOCC2)c1 9.2%, CCOC(=O)Nc1ccc2c(c1)N(C(=O)CN(CC)CC)c1ccccc1CC2 -1.98%, O=C(CSc1n[nH]c(-c2ccccc2)n1)c1ccc(O)c(O)c1 -0.0554%, CN(CCO)S(=O)(=O)c1ccc2c(c1)C(=NN)c1cc(S(=O)(=O)N(C)CCO)ccc1-2 3.16%, Cc1ccc(S(=O)(=O)N2CCOCC2)cc1 -2.3%, Cc1c(OCC(F)(F)F)ccnc1CS(=O)c1nc2ccccc2[nH]1 (stereo unspecified) -5.23% [at 287 µM], O=C(c1cc2c(ccc3ccccc32)oc1=O)N1CCN(CCO)CC1 14.3% [at 23.6 µM], O=C(c1ccccc1)N1CCN(C(=O)N(c2ccccc2)c2ccccc2)CC1 3.27%, NC(=O)NN=C1c2cc(S(=O)(=O)N3CCOCC3)ccc2-c2ccc(S(=O)(=O)N3CCOCC3)cc21 8.14%, O=c1oc2ccc3ccccc3c2cc1-c1nc2c(s1)CCc1ccccc1-2 8.82%, O=S(=O)(c1ccc(Cl)cc1)N1CCOCC1 5.93%, COCCn1c(=NC(=O)c2ccc3c(c2)OCO3)c(C#N)cc2c(=O)n3cccc(C)c3nc21 2.06% [at 23.6 µM], O=C1c2cc(O)c(O)cc2S(=O)(=O)C1c1ccccc1 (stereo unspecified) 0.148%, Cc1ccc2oc(C(=O)Nc3ccc(S(=O)(=O)N4CCCCC4C)cc3)cc(=O)c2c1 (stereo unspecified) -5.07%, Clc1ccc(Nc2ncnc3ccc(Br)cc23)cc1 -6.43% [at 23.6 µM], Cc1nnc(SCC(=O)Nc2ccc3c(c2)COC3=O)n1-c1ccccc1 0.342% [at 23.6 µM], O=C(Nc1nc2c(s1)CN(Cc1ccccc1)CC2)C1CCCC1 -7.59%, CN1CC=C2C(C#N)=C(N)C(C#N)(C#N)[C@H](c3cccc(Cl)c3)C2C1 (stereo partly specified) -3.22% [at 23.6 µM], N#Cc1ccccc1S(=O)(=O)N1CCOCC1 8.2%, CCCn1c(=O)c2c(C(F)(F)F)cc(-c3cccs3)nc2n(CCC)c1=O 19.4%, C/C=C1\COC(C(=O)NCCN2CCOCC2)(C(F)(F)F)C=C1C=C1CCCCC1 (stereo unspecified) -3.09%, NC(=S)NN=C1c2cc(S(=O)(=O)N3CCOCC3)ccc2-c2ccc(S(=O)(=O)N3CCOCC3)cc21 5.73%, CCOC(=O)C(CC)(CCC(=O)O)c1csc(Nc2ccc(C)cc2)n1 (stereo unspecified) 9.44% [at 23.6 µM], COc1ccccc1N1CCN(C(c2cccs2)C(C)NC(=O)c2cccs2)CC1 (stereo unspecified) 0.409% [at 23.6 µM], COc1cccc2cc(-c3nc(-c4ccc(C)cc4)c(C)s3)c(=O)oc12 6.04%, O=C(Cn1c(=O)n(Cc2ccccc2)c(=O)c2sc3ccccc3c21)Nc1ccccc1 -5.67%, O=C(Nc1ccc(OCC(=O)N2CCN(S(=O)(=O)c3ccccc3)CC2)cc1)c1ccco1 2.43%, O=C1c2cc(S(=O)(=O)N3CCOCC3)ccc2-c2ccc(S(=O)(=O)N3CCOCC3)cc21 11.1%, CCCCCCc1cc2cc(C(=O)NC)c(=N)oc2cc1O 71.6%, O=C(c1ccc2ccccc2c1)N1CCN(S(=O)(=O)c2ccccc2)CC1 4.96%
